Screens deposited in PubChem BioAssay by Pan Lab, Icahn School of Medicine at Mount Sinai.
Many of the other results were omitted from the sample, so hits are more common in it than they were.
RBX1-CUL1 inh – inhibitors of human ROC1-CUL1 ubiquitin ligase activity | inhibition, % at 10 µM | hit rate 0.6% among 140,000 | in vitro K48 di-Ub FRET, acceptor:donor ratio, 45 min; in the data active means inhibition above about 25%
Target sequence (P62877 whole entry, looked up): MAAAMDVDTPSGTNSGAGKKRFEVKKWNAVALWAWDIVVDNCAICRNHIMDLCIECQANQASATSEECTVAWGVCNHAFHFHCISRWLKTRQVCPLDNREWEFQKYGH
Target sequence (Q13616 whole entry, looked up): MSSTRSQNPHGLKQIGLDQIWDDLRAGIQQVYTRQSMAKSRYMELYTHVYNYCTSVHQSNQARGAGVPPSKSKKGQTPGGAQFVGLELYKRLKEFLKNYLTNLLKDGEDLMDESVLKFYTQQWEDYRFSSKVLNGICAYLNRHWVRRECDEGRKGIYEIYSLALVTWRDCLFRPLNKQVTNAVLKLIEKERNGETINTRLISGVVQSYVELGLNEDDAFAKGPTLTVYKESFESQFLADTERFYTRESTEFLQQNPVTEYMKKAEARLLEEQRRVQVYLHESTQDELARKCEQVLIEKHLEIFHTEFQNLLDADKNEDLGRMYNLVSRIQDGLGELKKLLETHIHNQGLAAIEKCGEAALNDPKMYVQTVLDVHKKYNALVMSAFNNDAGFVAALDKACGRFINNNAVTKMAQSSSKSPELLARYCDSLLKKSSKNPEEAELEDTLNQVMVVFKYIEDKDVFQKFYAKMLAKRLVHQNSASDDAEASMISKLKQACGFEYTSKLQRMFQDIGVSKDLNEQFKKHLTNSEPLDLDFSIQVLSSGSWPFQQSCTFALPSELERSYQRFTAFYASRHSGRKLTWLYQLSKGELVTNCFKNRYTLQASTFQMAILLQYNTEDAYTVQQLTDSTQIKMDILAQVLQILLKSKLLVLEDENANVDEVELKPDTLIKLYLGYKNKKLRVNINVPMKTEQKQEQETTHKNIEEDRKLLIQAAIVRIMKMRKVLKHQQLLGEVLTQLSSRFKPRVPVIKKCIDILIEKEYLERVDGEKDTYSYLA
Of the large screens only hits and unclear results are named; the others gave an inactive call.

O=S1(=O)N=C(N2CCN(c3ccccc3F)CC2)c2ccccc21	none
CC(=O)N1CCc2cc(S(=O)(=O)NC(CC(C)C)C(=O)NCc3ccccc3)ccc21 (stereo not drawn)	none
CC(C)c1ccccc1NC(=O)c1ccccc1Cl	none
O=C(Oc1ccccc1[N+](=O)[O-])c1ccc(Cl)cc1Cl	none
COc1ccc(C(=O)NC(=S)Nc2ccc(C)c(Cl)c2)cc1[N+](=O)[O-]	none
CCOc1cc(/C=C2/SC(=S)N(C(CCC(=O)O)C(=O)O)C2=O)ccc1O (stereo not drawn)	none
Cc1ccnc(NC(=O)c2ccc(Cl)cc2Cl)c1	none
CC(C)(C)n1cnc2cc(N)ccc21	none
COc1ccc(C(=O)C2C(=O)C(=O)N(CCCn3ccnc3)C2c2cccc(O)c2)cc1F (stereo not drawn)	none
CCOC(=O)C1=C(C)N=c2s/c(=C\c3c(-c4ccccc4)[nH]c4ccccc34)c(=O)n2C1c1cccs1 (stereo not drawn)	none
Cn1c2cccc3cccc(c32)[n+]2nc3c(cc12)c1cccc2cccc3c21	RBX1-CUL1 inh 95
O=C(Oc1ccccc1-c1nc2ccccc2c(=O)n1Cc1ccccc1)c1ccccc1Cl	none
CCOc1cc(C(c2c(C)[nH]n(-c3ccccc3)c2=O)c2c(C)[nH]n(-c3ccccc3)c2=O)ccc1OCc1ccc(Cl)cc1	none
Cc1[nH]n(-c2ccccc2)c(=O)c1C(c1ccccc1O)c1c(C)[nH]n(-c2ccccc2)c1=O	none
Cc1ccc(Cn2ncc3c(NCCN4CCOCC4)ncnc32)cc1	none
CCOC(=O)C1CCCN(C2CC(=O)N(c3ccc(CC)cc3)C2=O)C1 (stereo not drawn)	none
Nc1c(C(=O)Nc2ccccc2F)sc2nc3c(cc12)CCCCC3	none
N#CCOc1ccc(C=C2C(=O)NC(=O)NC2=O)cc1	none
Nc1c(C(=O)Nc2ccccc2C(=O)O)sc2nc3c(cc12)CCCCC3	RBX1-CUL1 inh 35.4
CCN1CCCC1CNCc1ccc(C)cc1 (stereo not drawn)	none
Cc1cccc(C2CC(=O)Nc3c2c(=O)n(C)c(=O)n3C)c1 (stereo not drawn)	none
O=C(CSc1nc2ccccc2c(=O)[nH]1)c1ccc(Cl)cc1	none
O=C(Nc1sc2c(c1C(=O)NC1CCS(=O)(=O)C1)CCCC2)c1ccccc1Br (stereo not drawn)	none
COC(=O)c1ccc(C(=O)Nc2ccc(-c3nc4cc(NC(=O)c5ccc(C(=O)OC)cc5)ccc4o3)cc2)cc1	none
CC1(Nc2ccccc2)C(=O)c2ccccc2C1=O	none
COCCN1CCN(c2nncc(-c3ccc(Cl)cc3)n2)CC1	none
CC1=NN(c2ccccc2)C(=O)/C1=C/c1cccc(OC2CSC2)c1	RBX1-CUL1 inh 32
CCOc1cc2c(cc1OCC)C(c1ccccc1OC)CC(=O)N2 (stereo not drawn)	none
O=C(Nc1ccc(I)cc1C(=O)Nc1ccncc1)c1cccnc1	none
Cc1ccc([C@@H]2C[C@H]3CN(c4ccccc4)C(=O)[C@]34CCCN24)o1	none
CN(C)CCOc1ccc2c(c1)C(=O)c1ccccc1CS2	RBX1-CUL1 inh 101
O=S(=O)(Nc1nc2c(Cl)cccc2s1)c1ccc2ccccc2c1	none
CCCCCCN1C(=O)C2=C(c3cc(O)cc(O)c3)N(CCCCCC)C(=O)C2=C1c1cc(O)cc(O)c1	RBX1-CUL1 inh 46
C#CCOc1ccc(/C=C2\C(=O)N(c3ccc(C(=O)OCC)cc3)N=C2C(F)(F)F)cc1OCC	RBX1-CUL1 inh 40.6
COc1ccc(C(=O)c2coc3cc([N+](=O)[O-])c(O)c([N+](=O)[O-])c23)cc1	none
CCOc1ccc(C2c3c(cc(C)n(Cc4cccnc4)c3=O)OC(=N)C2C#N)cc1 (stereo not drawn)	none
COc1ccc(NC(=O)CC2C(=O)N(c3ccc(Cl)cc3)C(=S)N2CCCN2CCOCC2)cc1 (stereo not drawn)	none
Cc1ccc(-c2[nH]nc3c2C(c2ccc(O)c(O)c2)C(C#N)C(=N)O3)cc1 (stereo not drawn)	RBX1-CUL1 inh 34.6
Cc1ccc(S(=O)(=O)N=C2C=C(C3C(=O)CC(C)(C)CC3=O)C(=O)c3ccccc32)cc1	none
CCCCN1C(=O)C(=Cc2ccc(OCC)c(OC)c2)C(=O)N(CCCC)C1=S	none
N#CC1C(=N)Oc2n[nH]c(-c3ccc(F)cc3)c2C1c1cccc(C(F)(F)F)c1 (stereo not drawn)	none
Cc1ccc(NC(=O)/C=C/c2ccc(C)o2)c(C)c1	none
N#CC1=CC2CCCCCCC2=NC1=S (stereo not drawn)	none
CN(C)CC/C=C1/c2cc(Br)ccc2CSc2ccccc21	none
O=C(Nc1ccc(-c2cccc(F)c2)cc1)C1CCCN(C(=O)c2ccoc2)C1 (stereo not drawn)	RBX1-CUL1 inh 92
COC(=O)c1ccc(-n2c(C)ccc2C)cc1	none
CCOC(=O)c1c(NC(=S)NCc2ccccc2)sc2c1CCCC2	none
COc1cc(C)c(Cl)c(C)c1S(=O)(=O)N1CCCCC1	none
CCOC(=O)c1cccc2c1N[C@@H](c1ccc(F)cc1)[C@H]1CC=C[C@@H]21	none
O=C1NC(=S)NC(=O)C1=Cc1cc2c(cc1Cl)OCO2	none
COc1ccc(S(=O)(=O)Nc2cc(SCc3ccccc3)c(O)c3ccccc23)cc1	none
CC1=NN(c2ccccc2)C(=O)/C1=C\c1ccc(C(C)(C)C)cc1	RBX1-CUL1 inh 40
O=C(O)C1C2C=CC(C3CC23)C1C(=O)Nc1ccc(Cl)cc1 (stereo not drawn)	none
CCCCCCCC(=O)N=C1C(=O)N(c2ccccc2)N(C)C1C (stereo not drawn)	none
CC(=O)Nc1ccc2occc2c1	none
O=C(/C(=C/c1ccccc1)Sc1ccccc1)c1ccc([N+](=O)[O-])o1	none
Cc1ccc(/C=C/C(=O)O)o1	RBX1-CUL1 inh 35
Cn1c(SCC(=O)Nc2ccc3nc(SCc4ccccc4F)sc3c2)nc2sc3c(c2c1=O)CCCC3	none
CCCCC1(C)OC(=O)C(=Cc2ccc3c(c2)OCO3)C(=O)O1 (stereo not drawn)	none
Cc1cccc(C)c1N1CCN(S(=O)(=O)N2CCCC2)CC1	none
Cc1cccc(N2C(=O)/C(=C/c3cccn3-c3ccc(Cl)cc3)C(=O)NC2=S)c1C	none
Cc1ccc(-c2nnc(-c3ccccc3)nc2NCCCO)cc1	none
O=C1C(=O)N(c2nnc(SCc3ccccc3)s2)C(c2cccs2)C1C(=O)c1cc2ccccc2o1 (stereo not drawn)	none
COc1cc(C(c2cn(C)c3ccccc23)c2cn(C)c3ccccc23)cc(OC)c1OC(C)=O	none
CCC1=C(C#N)C(=S)N=C2CCCC21 (stereo not drawn)	none
COc1cc(C(=O)Oc2ccccc2C(C)=O)cc(OC)c1OC	none
CS(=O)(=O)c1ccc([N+](=O)[O-])cn1	RBX1-CUL1 inh 63
COC(=O)c1cc(NC(=O)Cc2cccs2)ccc1O	none
O=C1c2ccccc2C(O)(C(Cc2ccccc2)c2ccccc2)N1Cc1ccccc1 (stereo not drawn)	none
COc1cc(/C=C2\C(=O)N(c3ccc(S(N)(=O)=O)cc3)N=C2C)cc(OC)c1OC	RBX1-CUL1 inh 32.1
CCOc1cc(C(c2c(C)[nH]n(-c3ccccc3)c2=O)c2c(C)[nH]n(-c3ccccc3)c2=O)ccc1O	RBX1-CUL1 inh 39
CCOC(=O)NC(=O)c1cc2cc(Br)ccc2oc1=O	none
